Results taken from paper PMC7862700, “An all-to-all approach to the identification of sequence-specific readers for epigenetic DNA modifications on cytosine”.

Tests used:
Assay in all cases: DAPPL (digital affinity profiling via proximity ligation, sequencing); 10 mM Tris-HCl pH 7.5, 50 mM NaCl, 1 mM DTT, 4% glycerol, room temperature, 30 min; GST-TFs on glutathione beads, 16-mer random dsDNA library, 0.1% formaldehyde crosslink after washing; high values mean tight binding
Conditions in all cases: protein: recombinant; tags: N-terminal GST; dsDNA, one strand shown
[1] = target: T1, ELK1 (Homo sapiens, UniProt P19419 1-428)
T1 sequence: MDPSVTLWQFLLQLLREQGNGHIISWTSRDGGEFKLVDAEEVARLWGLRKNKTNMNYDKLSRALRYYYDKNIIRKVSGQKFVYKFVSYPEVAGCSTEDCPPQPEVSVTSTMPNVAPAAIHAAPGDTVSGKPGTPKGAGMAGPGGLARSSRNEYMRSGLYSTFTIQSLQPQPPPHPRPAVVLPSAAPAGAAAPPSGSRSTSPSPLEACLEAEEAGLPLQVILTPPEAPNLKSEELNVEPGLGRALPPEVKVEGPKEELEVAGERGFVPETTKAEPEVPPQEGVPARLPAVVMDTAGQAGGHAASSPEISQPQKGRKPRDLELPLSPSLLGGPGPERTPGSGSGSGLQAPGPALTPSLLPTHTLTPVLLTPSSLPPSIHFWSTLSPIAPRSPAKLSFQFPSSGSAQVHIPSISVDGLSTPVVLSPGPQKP
Method in brief: (§1)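 Human transcription factors fused to GST were expressed in yeast, captured on glutathione beads, given DNA barcodes and pooled with a GST-only negative control. Pools were incubated with 200 nmole of a 16-mer random double-stranded DNA library in Tris/NaCl/DTT/glycerol buffer at room temperature for 30 min. They were then washed, crosslinked with 0.1% formaldehyde, proximity-ligated (BsaI/T4 ligase, 1 h, 37 °C), PCR-amplified and sequenced on an Illumina NextSeq500. Binding signal is each 6-mer's read frequency for a factor divided by its frequency for the GST control.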

[2] = target: T2, GABPA (Homo sapiens, UniProt Q06546 1-454)
T2 sequence: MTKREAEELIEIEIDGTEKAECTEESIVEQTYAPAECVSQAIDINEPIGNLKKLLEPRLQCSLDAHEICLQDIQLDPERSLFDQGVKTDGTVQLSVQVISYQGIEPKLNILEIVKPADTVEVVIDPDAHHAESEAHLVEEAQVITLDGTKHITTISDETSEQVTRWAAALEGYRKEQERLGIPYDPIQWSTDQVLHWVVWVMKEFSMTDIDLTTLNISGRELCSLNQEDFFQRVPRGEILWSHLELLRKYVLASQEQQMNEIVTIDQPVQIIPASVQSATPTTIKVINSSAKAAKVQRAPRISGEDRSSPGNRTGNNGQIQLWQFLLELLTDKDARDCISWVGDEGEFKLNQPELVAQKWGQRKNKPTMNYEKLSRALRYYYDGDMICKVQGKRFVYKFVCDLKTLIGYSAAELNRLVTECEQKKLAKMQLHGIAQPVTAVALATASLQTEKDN
Method in brief: as §1

[3] = target: T3, ERG (Homo sapiens, UniProt P11308 1-479)
T3 sequence: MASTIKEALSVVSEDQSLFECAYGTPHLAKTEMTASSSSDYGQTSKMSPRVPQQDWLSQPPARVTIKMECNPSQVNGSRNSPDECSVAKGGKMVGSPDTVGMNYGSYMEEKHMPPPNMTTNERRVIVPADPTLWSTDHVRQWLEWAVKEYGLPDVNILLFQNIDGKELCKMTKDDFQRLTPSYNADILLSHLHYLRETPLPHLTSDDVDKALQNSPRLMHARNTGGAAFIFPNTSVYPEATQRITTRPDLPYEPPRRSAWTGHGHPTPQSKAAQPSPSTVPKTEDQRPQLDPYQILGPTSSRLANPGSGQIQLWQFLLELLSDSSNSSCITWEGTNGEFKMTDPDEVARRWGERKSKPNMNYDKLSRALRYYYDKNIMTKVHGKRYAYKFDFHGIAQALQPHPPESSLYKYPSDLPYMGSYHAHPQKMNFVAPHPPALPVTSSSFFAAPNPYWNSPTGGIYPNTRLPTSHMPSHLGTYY
Method in brief: as §1

[4] = target: ELF1 (Homo sapiens, UniProt P32519 1-619)
Method in brief: as §1

[5] = target: T4, EHF (Homo sapiens, UniProt Q9NZC4 1-300)
T4 sequence: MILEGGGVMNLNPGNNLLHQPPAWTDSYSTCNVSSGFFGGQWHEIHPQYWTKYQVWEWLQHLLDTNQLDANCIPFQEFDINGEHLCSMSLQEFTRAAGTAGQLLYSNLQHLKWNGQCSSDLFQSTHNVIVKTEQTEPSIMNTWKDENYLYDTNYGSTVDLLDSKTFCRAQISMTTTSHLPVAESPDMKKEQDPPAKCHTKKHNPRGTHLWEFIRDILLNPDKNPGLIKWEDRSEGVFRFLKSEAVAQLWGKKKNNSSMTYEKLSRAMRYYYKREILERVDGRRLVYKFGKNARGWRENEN
Method in brief: as §1

[6] = target: T5, FEV (Homo sapiens, UniProt Q99581 1-238)
T5 sequence: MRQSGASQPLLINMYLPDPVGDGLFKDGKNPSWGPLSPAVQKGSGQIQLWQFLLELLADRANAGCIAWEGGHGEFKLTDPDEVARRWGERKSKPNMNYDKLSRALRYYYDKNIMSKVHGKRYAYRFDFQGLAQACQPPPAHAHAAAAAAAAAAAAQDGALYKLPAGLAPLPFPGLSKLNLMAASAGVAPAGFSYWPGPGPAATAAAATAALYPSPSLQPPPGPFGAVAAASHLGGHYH
Method in brief: as §1

[7] = target: ETV5 (Homo sapiens, UniProt P41161 1-510)
Method in brief: as §1

[8] = target: ELF4 (Homo sapiens, UniProt Q99607 1-663)
Method in brief: as §1

[9] = target: T6, ELK4 (Homo sapiens, UniProt P28324-2 1-405)
T6 sequence: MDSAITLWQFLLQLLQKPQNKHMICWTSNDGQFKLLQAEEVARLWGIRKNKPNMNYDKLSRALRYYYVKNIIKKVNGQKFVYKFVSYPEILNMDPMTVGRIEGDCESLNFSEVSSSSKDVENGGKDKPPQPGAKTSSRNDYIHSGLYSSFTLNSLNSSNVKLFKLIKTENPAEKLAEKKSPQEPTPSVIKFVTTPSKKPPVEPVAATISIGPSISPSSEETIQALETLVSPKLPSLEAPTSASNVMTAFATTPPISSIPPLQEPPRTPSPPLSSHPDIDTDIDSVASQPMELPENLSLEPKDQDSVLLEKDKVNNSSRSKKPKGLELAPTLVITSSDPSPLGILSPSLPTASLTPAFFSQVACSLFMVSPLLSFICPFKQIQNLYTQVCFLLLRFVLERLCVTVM
Method in brief: as §1

[10] = target: T7, ETV2 (Homo sapiens, UniProt O00321 1-342)
T7 sequence: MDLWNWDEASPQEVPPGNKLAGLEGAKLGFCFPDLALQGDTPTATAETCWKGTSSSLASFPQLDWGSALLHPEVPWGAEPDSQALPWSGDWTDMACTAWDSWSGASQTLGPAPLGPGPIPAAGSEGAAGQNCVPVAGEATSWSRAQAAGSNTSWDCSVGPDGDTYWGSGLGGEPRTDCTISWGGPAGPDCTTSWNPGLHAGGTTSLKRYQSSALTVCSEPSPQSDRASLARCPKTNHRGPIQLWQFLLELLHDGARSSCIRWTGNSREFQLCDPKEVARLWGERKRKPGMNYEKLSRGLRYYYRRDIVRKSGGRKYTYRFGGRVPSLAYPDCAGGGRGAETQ
Method in brief: as §1

[11] = target: ETV1 (Homo sapiens, UniProt P50549 1-477)
Method in brief: as §1

[12] = target: T8, ERF (Homo sapiens, UniProt P50548 1-548)
T8 sequence: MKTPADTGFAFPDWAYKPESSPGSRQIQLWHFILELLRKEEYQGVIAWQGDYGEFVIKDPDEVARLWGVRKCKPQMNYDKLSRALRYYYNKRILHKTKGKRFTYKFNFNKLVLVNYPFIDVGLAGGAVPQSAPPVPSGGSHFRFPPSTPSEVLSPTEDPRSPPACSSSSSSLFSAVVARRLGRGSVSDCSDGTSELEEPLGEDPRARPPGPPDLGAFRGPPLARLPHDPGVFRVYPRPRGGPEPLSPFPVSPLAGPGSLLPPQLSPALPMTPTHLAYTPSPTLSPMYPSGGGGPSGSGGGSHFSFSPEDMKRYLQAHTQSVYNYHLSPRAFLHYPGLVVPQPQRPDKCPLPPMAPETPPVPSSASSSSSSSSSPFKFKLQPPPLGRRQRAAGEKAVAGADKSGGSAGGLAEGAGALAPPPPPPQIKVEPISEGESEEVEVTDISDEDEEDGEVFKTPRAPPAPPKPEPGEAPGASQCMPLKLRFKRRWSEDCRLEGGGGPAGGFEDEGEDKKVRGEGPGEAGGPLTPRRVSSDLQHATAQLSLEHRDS
Method in brief: as §1

[13] = target: T9, ETV3L (Homo sapiens, UniProt Q6ZN32 1-361)
T9 sequence: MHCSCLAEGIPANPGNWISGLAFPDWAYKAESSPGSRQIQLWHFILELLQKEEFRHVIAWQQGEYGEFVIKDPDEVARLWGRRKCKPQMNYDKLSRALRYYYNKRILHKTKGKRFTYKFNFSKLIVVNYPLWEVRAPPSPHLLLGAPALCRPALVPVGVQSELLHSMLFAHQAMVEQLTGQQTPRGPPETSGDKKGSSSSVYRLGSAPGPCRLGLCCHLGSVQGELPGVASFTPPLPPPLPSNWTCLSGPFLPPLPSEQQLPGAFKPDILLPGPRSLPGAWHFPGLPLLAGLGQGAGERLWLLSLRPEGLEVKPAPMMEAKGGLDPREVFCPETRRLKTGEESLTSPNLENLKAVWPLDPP
Method in brief: as §1

[14] = target: T10, ETS2 (Homo sapiens, UniProt P15036 1-469)
T10 sequence: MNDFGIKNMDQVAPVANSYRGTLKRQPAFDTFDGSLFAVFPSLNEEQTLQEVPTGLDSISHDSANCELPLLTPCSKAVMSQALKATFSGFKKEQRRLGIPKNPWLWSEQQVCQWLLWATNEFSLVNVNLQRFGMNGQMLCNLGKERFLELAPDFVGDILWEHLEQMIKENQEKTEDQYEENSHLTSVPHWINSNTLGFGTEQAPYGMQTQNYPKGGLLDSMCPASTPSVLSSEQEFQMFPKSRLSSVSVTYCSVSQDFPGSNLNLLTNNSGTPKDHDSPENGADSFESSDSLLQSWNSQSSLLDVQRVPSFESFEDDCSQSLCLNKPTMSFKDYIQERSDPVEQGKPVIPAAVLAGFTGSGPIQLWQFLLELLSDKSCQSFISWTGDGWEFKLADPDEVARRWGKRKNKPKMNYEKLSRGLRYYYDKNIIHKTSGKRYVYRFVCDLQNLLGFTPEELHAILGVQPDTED
Method in brief: as §1

[15] = target: T11, SPDEF (Homo sapiens, UniProt O95238 1-335)
T11 sequence: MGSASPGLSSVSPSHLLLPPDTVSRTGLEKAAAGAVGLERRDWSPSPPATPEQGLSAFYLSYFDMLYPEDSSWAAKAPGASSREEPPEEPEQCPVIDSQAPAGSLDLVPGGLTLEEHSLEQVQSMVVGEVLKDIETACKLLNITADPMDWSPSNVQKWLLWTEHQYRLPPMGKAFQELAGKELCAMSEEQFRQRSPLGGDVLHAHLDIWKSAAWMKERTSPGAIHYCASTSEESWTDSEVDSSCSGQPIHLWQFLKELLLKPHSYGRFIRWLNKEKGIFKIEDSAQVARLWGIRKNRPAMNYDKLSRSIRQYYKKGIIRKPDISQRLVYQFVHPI
Method in brief: as §1

[16] = target: T12, ETV7 (Homo sapiens, UniProt Q9Y603 1-341)
T12 sequence: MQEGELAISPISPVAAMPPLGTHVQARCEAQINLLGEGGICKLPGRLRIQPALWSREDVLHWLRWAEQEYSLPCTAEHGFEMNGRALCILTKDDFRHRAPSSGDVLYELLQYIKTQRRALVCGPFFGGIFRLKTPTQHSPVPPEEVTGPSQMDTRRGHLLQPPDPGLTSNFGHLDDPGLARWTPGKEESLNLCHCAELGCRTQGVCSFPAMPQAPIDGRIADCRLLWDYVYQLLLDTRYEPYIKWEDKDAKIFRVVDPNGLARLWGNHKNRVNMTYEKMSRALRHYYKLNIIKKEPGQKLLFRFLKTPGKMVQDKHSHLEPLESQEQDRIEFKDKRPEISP
Method in brief: as §1

[17] = target: T13, ETV3 (Homo sapiens, UniProt P41162-2 1-143)
T13 sequence: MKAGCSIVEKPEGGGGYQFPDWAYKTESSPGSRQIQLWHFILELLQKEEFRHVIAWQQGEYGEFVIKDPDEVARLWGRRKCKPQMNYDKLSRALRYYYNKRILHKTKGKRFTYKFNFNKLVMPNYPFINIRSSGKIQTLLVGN
Method in brief: as §1

[18] = target: ETV6 (Homo sapiens, UniProt P41212 1-452)
Method in brief: as §1

ELF4, sequence (Q99607 whole entry): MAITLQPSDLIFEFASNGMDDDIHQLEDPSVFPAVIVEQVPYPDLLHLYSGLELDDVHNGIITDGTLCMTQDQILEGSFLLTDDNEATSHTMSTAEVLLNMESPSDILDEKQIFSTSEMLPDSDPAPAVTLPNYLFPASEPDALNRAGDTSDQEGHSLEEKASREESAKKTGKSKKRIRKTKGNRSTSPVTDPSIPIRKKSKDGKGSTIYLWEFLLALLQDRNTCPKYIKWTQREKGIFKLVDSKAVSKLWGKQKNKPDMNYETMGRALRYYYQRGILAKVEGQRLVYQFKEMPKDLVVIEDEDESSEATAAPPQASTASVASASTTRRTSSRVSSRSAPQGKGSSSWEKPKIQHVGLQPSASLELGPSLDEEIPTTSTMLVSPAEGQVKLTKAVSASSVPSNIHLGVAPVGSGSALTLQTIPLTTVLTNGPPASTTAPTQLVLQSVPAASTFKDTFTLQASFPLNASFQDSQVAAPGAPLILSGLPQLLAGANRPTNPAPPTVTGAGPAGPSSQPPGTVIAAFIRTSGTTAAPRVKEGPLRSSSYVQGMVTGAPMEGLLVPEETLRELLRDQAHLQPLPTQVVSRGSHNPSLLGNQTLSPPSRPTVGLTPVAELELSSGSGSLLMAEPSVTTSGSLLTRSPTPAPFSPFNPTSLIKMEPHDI
ETV1, sequence (P50549 whole entry): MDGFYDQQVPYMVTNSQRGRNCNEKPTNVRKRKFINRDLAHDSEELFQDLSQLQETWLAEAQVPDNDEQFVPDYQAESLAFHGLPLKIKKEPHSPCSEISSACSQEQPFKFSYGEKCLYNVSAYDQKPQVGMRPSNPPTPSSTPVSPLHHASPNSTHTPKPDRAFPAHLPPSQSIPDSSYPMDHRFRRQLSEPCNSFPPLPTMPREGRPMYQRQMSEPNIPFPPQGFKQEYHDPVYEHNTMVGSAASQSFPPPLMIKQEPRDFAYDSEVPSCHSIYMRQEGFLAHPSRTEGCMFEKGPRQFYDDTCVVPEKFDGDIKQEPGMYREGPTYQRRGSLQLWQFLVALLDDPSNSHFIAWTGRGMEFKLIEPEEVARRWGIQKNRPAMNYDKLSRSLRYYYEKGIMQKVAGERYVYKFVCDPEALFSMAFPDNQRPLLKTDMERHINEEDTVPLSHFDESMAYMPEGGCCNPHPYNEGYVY
ETV6, sequence (P41212 whole entry): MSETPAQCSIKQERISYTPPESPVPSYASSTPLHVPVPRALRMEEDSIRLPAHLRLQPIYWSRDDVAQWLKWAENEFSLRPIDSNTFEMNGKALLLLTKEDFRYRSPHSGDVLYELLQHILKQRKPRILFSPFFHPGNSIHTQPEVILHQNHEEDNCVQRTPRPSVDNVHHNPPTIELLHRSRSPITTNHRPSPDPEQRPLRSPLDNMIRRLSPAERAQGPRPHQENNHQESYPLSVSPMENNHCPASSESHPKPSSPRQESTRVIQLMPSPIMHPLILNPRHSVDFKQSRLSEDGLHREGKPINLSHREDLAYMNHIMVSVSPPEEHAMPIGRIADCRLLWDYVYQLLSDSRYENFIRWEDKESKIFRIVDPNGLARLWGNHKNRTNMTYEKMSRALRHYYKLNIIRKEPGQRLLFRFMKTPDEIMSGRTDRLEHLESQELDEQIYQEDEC
ELF1, sequence (P32519 whole entry): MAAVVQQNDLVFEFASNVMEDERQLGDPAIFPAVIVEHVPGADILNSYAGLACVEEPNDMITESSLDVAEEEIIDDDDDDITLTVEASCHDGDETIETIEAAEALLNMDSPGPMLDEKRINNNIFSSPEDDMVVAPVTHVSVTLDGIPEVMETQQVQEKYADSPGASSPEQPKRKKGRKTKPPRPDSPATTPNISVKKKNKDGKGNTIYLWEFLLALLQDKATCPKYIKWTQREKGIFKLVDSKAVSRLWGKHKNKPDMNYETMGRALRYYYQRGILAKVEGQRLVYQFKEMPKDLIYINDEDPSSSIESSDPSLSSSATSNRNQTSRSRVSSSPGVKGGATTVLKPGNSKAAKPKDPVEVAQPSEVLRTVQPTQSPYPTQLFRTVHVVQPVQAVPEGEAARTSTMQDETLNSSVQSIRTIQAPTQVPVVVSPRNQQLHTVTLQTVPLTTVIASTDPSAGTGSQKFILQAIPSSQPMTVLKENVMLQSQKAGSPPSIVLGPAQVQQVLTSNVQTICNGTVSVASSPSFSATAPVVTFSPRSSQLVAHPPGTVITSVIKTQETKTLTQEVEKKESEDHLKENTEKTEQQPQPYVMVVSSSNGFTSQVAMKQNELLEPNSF
ETV5, sequence (P41161 whole entry): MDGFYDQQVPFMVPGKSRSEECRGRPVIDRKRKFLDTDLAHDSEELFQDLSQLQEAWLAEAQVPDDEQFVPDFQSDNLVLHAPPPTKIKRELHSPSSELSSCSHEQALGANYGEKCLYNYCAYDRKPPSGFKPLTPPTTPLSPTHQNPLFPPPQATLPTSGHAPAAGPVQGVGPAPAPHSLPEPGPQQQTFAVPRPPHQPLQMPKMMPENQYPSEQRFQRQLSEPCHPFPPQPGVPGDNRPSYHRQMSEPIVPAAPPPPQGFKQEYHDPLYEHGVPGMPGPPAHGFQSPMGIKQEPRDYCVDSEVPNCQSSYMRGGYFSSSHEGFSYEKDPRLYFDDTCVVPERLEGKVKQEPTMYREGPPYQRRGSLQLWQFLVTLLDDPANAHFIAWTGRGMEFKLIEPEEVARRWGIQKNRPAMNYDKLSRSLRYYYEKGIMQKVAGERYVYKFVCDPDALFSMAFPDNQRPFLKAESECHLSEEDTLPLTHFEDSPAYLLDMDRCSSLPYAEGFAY

AGCACA was tested, and the binding signal [1] was 1.01 fold enrichment (6-mer frequency, TF over GST control), the binding signal [2] was 1.08 fold enrichment (6-mer frequency, TF over GST control) and the binding signal [3] was 1.03 fold enrichment (6-mer frequency, TF over GST control). For the same sequence, the binding signal [4] was 1.06 fold enrichment (6-mer frequency, TF over GST control), the binding signal [5] was 1.04 fold enrichment (6-mer frequency, TF over GST control) and the binding signal [6] was 1.12 fold enrichment (6-mer frequency, TF over GST control). For the same sequence, the binding signal [7] was 1.07 fold enrichment (6-mer frequency, TF over GST control), the binding signal [8] was 1.08 fold enrichment (6-mer frequency, TF over GST control) and the binding signal [9] was 1.02 fold enrichment (6-mer frequency, TF over GST control). For the same sequence, the binding signal [10] was 1.12 fold enrichment (6-mer frequency, TF over GST control), the binding signal [11] was 1.02 fold enrichment (6-mer frequency, TF over GST control) and the binding signal [12] was 1.13 fold enrichment (6-mer frequency, TF over GST control). The binding signal [13] was 1.14 fold enrichment (6-mer frequency, TF over GST control), the binding signal [14] was 1.02 fold enrichment (6-mer frequency, TF over GST control) and the binding signal [15] was 1.07 fold enrichment (6-mer frequency, TF over GST control). For the same sequence, the binding signal [16] was 1.01 fold enrichment (6-mer frequency, TF over GST control), the binding signal [17] was 1.05 fold enrichment (6-mer frequency, TF over GST control) and the binding signal [18] was 1.11 fold enrichment (6-mer frequency, TF over GST control).
